“And” between values parts separate entries of the source, which are not always exact repeats. Equal values may be shown once. The campaign covered roughly 5,500 compounds. About 2,000 (36%) were called active. About 18% were inconclusive and are not listed. Rule as the data show it: active = normalized growth mostly below about 0.91 (no sharp cut-off); inconclusive = no clear call, values can overlap the other calls; inactive = mostly above about 0.92. The list shows a part of the results.
Experiment: chemical genetic growth profiling, strain panel (AID 1159580);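 also: tested at 20 µM; growth read once vehicle control cultures reached saturation at 30 °C; 1 = growth at the plate median or of vehicle wells; lower values mean less growth of the strain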
Settings: S. cerevisiae deletion strains, growth OD

Measured: normalized growth

C[C@@H]1CC[C@]2(C(=O)O)CC[C@]3(C)C(=CCC4[C@@]5(C)CC[C@H](O)C(C)(C)C5CC[C@]43C)C2[C@H]1C (stereo partly specified)
inactive: locus YAL021C, strain ccr4, stronger effect = lower value 0.995 | locus YAL026C, strain drs2, stronger effect = lower value 1.01 | locus YAL030W, strain snc1, stronger effect = lower value 0.995 | locus YBL061C, strain skt5, stronger effect = lower value 1.01 | locus YBR009C, strain hhf1, stronger effect = lower value 1.01 | locus YBR021W, strain FUR4, stronger effect = lower value 1.03 | locus YBR023C, strain chs3, stronger effect = lower value 1.01 | locus YBR171W, strain sec66, stronger effect = lower value 1 | locus YBR229C, strain ROT2, stronger effect = lower value 1.03 | locus YBR231C, strain swc5, stronger effect = lower value 1.01 | locus YBR279W, strain paf1, stronger effect = lower value 1 | locus YCL011C, strain gbp2, stronger effect = lower value 1 | locus YCL016C, strain dcc1, stronger effect = lower value 1.01 | locus YCL029C, strain bik1, stronger effect = lower value 1 | locus YCL061C, strain MRC1, stronger effect = lower value 0.997 | locus YCL069W, strain vba3, stronger effect = lower value 1.01 | locus YCR088W, strain abp1, stronger effect = lower value 0.993 | locus YDL005C, strain med2, stronger effect = lower value 0.998 | locus YDL035C, strain GPR1, stronger effect = lower value 1.04 | locus YDL040C, strain nat1, stronger effect = lower value 0.992 | locus YDL074C, strain BRE1, stronger effect = lower value 1.07 | locus YDL101C, strain DUN1, stronger effect = lower value 1.03 | locus YDL134C, strain PPH21, stronger effect = lower value 1.08 | locus YDL185W, strain tfp1, stronger effect = lower value 0.999 | locus YDL192W, strain arf1, stronger effect = lower value 1.01 | locus YDR001C, strain nth1, stronger effect = lower value 1 | locus YDR069C, strain doa4, stronger effect = lower value 1 | locus YDR101C, strain arx1, stronger effect = lower value 1.01 | locus YDR137W, strain rgp1, stronger effect = lower value 1.04 | locus YDR150W, strain NUM1, stronger effect = lower value 1.03 | locus YDR159W, strain sac3, stronger effect = lower value 1 | locus YDR162C, strain NBP2, stronger effect = lower value 1.07 | locus YDR195W, strain ref2 0.974 | locus YDR297W, strain sur2, stronger effect = lower value 1 | locus YDR318W, strain mcm21, stronger effect = lower value 0.993 | locus YDR334W, strain swr1, stronger effect = lower value 1 | locus YDR335W, strain msn5, stronger effect = lower value 0.997 | locus YDR388W, stronger effect = lower value 1 | locus YDR392W, strain spt3, stronger effect = lower value 0.911 | locus YDR502C, strain sam2, stronger effect = lower value 0.997 | locus YEL003W, strain gim4, stronger effect = lower value 0.998 | locus YEL037C, strain rad23, stronger effect = lower value 1 | locus YEL061C, strain CIN8 (second series), stronger effect = lower value 0.995 | locus YEL061C, strain CIN8, stronger effect = lower value 1.02 | locus YER015W, strain faa2, stronger effect = lower value 1.01 | locus YER016W, strain bim1, stronger effect = lower value 0.999 | locus YER110C, stronger effect = lower value 1.01 | locus YER111C, strain swi4, stronger effect = lower value 0.984 | locus YER155C, strain BEM2 (second series), stronger effect = lower value 0.992 | locus YER155C, strain BEM2, stronger effect = lower value 1.02 | locus YER167W, strain BCK2, stronger effect = lower value 1.03 | locus YFR010W, strain ubp6, stronger effect = lower value 0.983 | locus YGL078C, strain dbp3, stronger effect = lower value 0.985 | locus YGL167C, strain pmr1, stronger effect = lower value 1 | locus YGL173C, strain kem1, stronger effect = lower value 1.01 | locus YGL227W, strain vid30, stronger effect = lower value 0.994 | locus YGL240W, strain doc1, stronger effect = lower value 0.998 | locus YGL248W, strain PDE1, stronger effect = lower value 1.03 | locus YGL253W, strain hxk2, stronger effect = lower value 1.01 | locus YGR135W, strain pre9, stronger effect = lower value 0.996 | locus YGR229C, strain SMI1, stronger effect = lower value 1.06 | locus YGR252W, strain gcn5, stronger effect = lower value 1.01 | locus YHR013C, strain ard1, stronger effect = lower value 0.996 | locus YHR027C, strain rpn1, stronger effect = lower value 0.995 | locus YHR030C, strain SLT2, stronger effect = lower value 1.02 | locus YHR079C, strain IRE1 (second series), stronger effect = lower value 0.996 | locus YHR079C, strain IRE1, stronger effect = lower value 1.02 | locus YHR094C, strain hxt1, stronger effect = lower value 1.01 | locus YHR129C, strain ARP1, stronger effect = lower value 1.03 | locus YHR142W, strain chs7, stronger effect = lower value 1.03 | locus YHR200W, strain rpn10, stronger effect = lower value 0.986 | locus YIL066C, strain RNR3, stronger effect = lower value 1.07 | locus YIL073C, strain SPO22, stronger effect = lower value 0.999 | locus YIL125W, strain kgd1, stronger effect = lower value 1 | locus YIR030C, strain dcg1, stronger effect = lower value 0.997 | locus YJL092W, strain hpr5, stronger effect = lower value 0.999 | locus YJL095W, strain BCK1 (second series), stronger effect = lower value 0.988 | locus YJL095W, strain BCK1, stronger effect = lower value 1.08 and 1.01 | locus YJL115W, strain asf1, stronger effect = lower value 0.992 | locus YJL129C, strain trk1, stronger effect = lower value 1.01 | locus YJL134W, strain LCB3, stronger effect = lower value 1.02 | locus YJL154C, strain vps35, stronger effect = lower value 0.997 | locus YJL164C, strain tpk1, stronger effect = lower value 1.01 | locus YJL166W, strain qcr8, stronger effect = lower value 1 | locus YJL168C, strain set2, stronger effect = lower value 0.986 | locus YJL187C, strain SWE1 (second series), stronger effect = lower value 1.05 | locus YJL187C, strain SWE1, stronger effect = lower value 0.997 | locus YJR043C, strain POL32, stronger effect = lower value 1.06 | locus YJR066W, strain TOR1, stronger effect = lower value 1.02 | locus YKL068W, stronger effect = lower value 1.01 | locus YKL160W, strain elf1, stronger effect = lower value 1 | locus YKL190W, strain CNB1, stronger effect = lower value 1.02 | locus YKR001C, strain vps1, stronger effect = lower value 1.02 | locus YKR026C, strain gcn3, stronger effect = lower value 0.996 | locus YKR091W, strain srl3, stronger effect = lower value 0.991 | locus YLL001W, strain dnm1, stronger effect = lower value 0.989 | locus YLL026W, stronger effect = lower value 0.989 | locus YLL041C, strain sdh2, stronger effect = lower value 0.995 | locus YLR027C, strain aat2, stronger effect = lower value 1.01 | locus YLR039C, strain RIC1, stronger effect = lower value 1.14 | locus YLR058C, strain SHM2, stronger effect = lower value 1.04 | locus YLR102C, strain apc9, stronger effect = lower value 0.987 | locus YLR113W, strain HOG1, stronger effect = lower value 0.995 | locus YLR221C, strain rsa3, stronger effect = lower value 1 | locus YLR258W, strain gsy2, stronger effect = lower value 1.01 | locus YLR262C, strain YPT6 (second series), stronger effect = lower value 1.02 | locus YLR262C, strain YPT6, stronger effect = lower value 1.11 | locus YLR268W, strain sec22, stronger effect = lower value 1.01 | locus YLR320W, strain mms22, stronger effect = lower value 1.01 | locus YLR330W, strain CHS5, stronger effect = lower value 1.03 | locus YLR342W, strain FKS1 (second series), stronger effect = lower value 1.02 | locus YLR342W, strain FKS1, stronger effect = lower value 1 | locus YLR357W, strain rsc2, stronger effect = lower value 0.975 | locus YLR370C, strain arc18, stronger effect = lower value 0.998 | locus YLR371W, strain rom2, stronger effect = lower value 0.995 | locus YLR384C, strain iki3, stronger effect = lower value 0.995 | locus YLR418C, strain cdc73, stronger effect = lower value 1.02 | locus YML016C, strain PPZ1, stronger effect = lower value 1.03 | locus YML032C, strain rad52, stronger effect = lower value 0.988 | locus YML120C, strain ndi1, stronger effect = lower value 0.999 | locus YML124C, strain tub3, stronger effect = lower value 0.999 | locus YMR058W, strain fet3, stronger effect = lower value 1.01 | locus YMR078C, strain ctf18, stronger effect = lower value 0.976 | locus YMR125W, strain sto1, stronger effect = lower value 0.986 | locus YMR129W, stronger effect = lower value 0.997 | locus YMR205C, strain PFK2, stronger effect = lower value 0.991 | locus YMR223W, strain ubp8, stronger effect = lower value 0.992 | locus YMR231W, strain pep5, stronger effect = lower value 0.998 | locus YMR263W, strain SAP30, stronger effect = lower value 1.04 | locus YMR307W, strain GAS1, stronger effect = lower value 1.15 | locus YNL067W, strain RPL9B, stronger effect = lower value 1.06 | locus YNL071W, strain lat1, stronger effect = lower value 1.01 | locus YNL128W, strain TEP1, stronger effect = lower value 1.04 | locus YNL183C, strain NPR1, stronger effect = lower value 0.993 | locus YNL209W, strain ssb2, stronger effect = lower value 0.993 | locus YNL233W, strain BNI4, stronger effect = lower value 1.05 | locus YNL248C, strain rpa49, stronger effect = lower value 1.01 | locus YNL250W, strain rad50, stronger effect = lower value 0.997 | locus YNL271C, strain bni1, stronger effect = lower value 0.991 | locus YNL298W, strain CLA4, stronger effect = lower value 1.01 | locus YNL307C, strain MCK1, stronger effect = lower value 1.01 | locus YNL322C, strain KRE1 (second series), stronger effect = lower value 0.979 | locus YNL322C, strain KRE1, stronger effect = lower value 1.03 | locus YNR049C, strain mso1, stronger effect = lower value 0.993 | locus YNR052C, strain pop2, stronger effect = lower value 0.982 | locus YOL012C, strain htz1 1.17 | locus YOL147C, strain pex11, stronger effect = lower value 0.992 | locus YOR001W, strain rrp6, stronger effect = lower value 1.01 | locus YOR061W, strain CKA2, stronger effect = lower value 1.03 | locus YOR069W, strain VPS5, stronger effect = lower value 1.02 | locus YOR070C, strain gyp1, stronger effect = lower value 1.01 | locus YOR080W, strain dia2, stronger effect = lower value 0.998 | locus YOR083W, strain WHI5, stronger effect = lower value 0.99 | locus YOR106W, strain vam3, stronger effect = lower value 1.01 | locus YOR136W, strain idh2, stronger effect = lower value 0.993 | locus YOR144C, strain elg1, stronger effect = lower value 0.99 | locus YOR184W, strain ser1, stronger effect = lower value 1.03 | locus YOR231W, strain MKK1, stronger effect = lower value 1.02 | locus YOR265W, strain rbl2, stronger effect = lower value 0.999 | locus YOR270C, strain vph1, stronger effect = lower value 1 | locus YOR290C, strain snf2, stronger effect = lower value 0.995 | locus YOR316C, strain cot1, stronger effect = lower value 1.01 | locus YPL051W, strain arl3, stronger effect = lower value 1.01 | locus YPL055C, strain LGE1, stronger effect = lower value 1.1 | locus YPL078C, strain atp4, stronger effect = lower value 1 | locus YPL106C, strain sse1, stronger effect = lower value 0.984 | locus YPL240C, strain hsp82, stronger effect = lower value 1.01 | locus YPL256C, strain CLN2, stronger effect = lower value 0.993 | locus YPR119W, strain clb2, stronger effect = lower value 1 | locus YPR141C, strain kar3, stronger effect = lower value 0.998 | locus YPR163C, strain tif3, stronger effect = lower value 0.997 | locus YPR167C, strain met16, stronger effect = lower value 1.01 | strain wtn01, stronger effect = lower value 1.02
active: locus YGL086W, strain mad1, stronger effect = lower value 1.28 [resistant] | locus YKL085W, strain MDH1 (second series), stronger effect = lower value 1.33 [resistant] | locus YKL085W, strain MDH1, stronger effect = lower value 1.33 [resistant]
